Results filed as inconclusive are left out.

From PubChem BioAssay AID939 (National Center for Advancing Translational Sciences (NCATS), 2007) come the findings set out here.

This assay is described as follows: Confirmation Concentration-Response Assay for Agonists of the Thyroid Stimulating Hormone Receptor. Particulars: HEK293 TSHR-CNG cells, membrane potential dye, cAMP; measured here: parental HEK293 counter-screen max. Put shortly: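 Read-out: membrane potential dye fluorescence (emission 590 nm) after 30 min compound exposure, reflecting cAMP-gated CNG opening in TSHR/CNG HEK 293 cells. Dye with 100 uM RO 20-1724 pre-equilibrated 60 min at room temperature. CNG-only parental cells control.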
Background: Counterscreens check selectivity or assay interference.
Turning to `Cc1cc(Cl)c(S(=O)(=O)Nc2ccc3c(c2)OCO3)cc1OCC(N)=O`, the max response is -8.28%.
Turning to `CN(Cc1ccco1)C(=O)Cn1c(=O)oc2cc(S(=O)(=O)NCc3ccccc3)ccc21`, the max response is -3.7%.
Regarding `CCOC(=O)c1cnc(-n2nc(C)cc2C)nc1-n1nc(C)cc1C`, the max response is -6.3%.
For the molecule `Cc1cccc(NC(=O)CSc2nnc(-c3ccccc3)n2N)c1C`, the max response was -2.22%.
Next, `Cc1cc(SCNC(=O)c2ccccc2)ncn1`: -2.72%.
Take `Cc1nc2ccc(Br)cn2c(=O)c1Cl`: the max response was -3.12%.
The value for `O=C1N(c2ccccc2)C2CS(=O)(=O)CC2N1c1ccc(Cl)c(Cl)c1` (stereo not given) was -23.3%; that for `CCOC(=O)N1CCC(NC(=O)c2ccc(CNS(=O)(=O)c3ccc(F)cc3)cc2)CC1` was 8.37%; that for `Cc1onc(-c2ccccc2)c1C(=O)N1CCCSC1=Nc1ccccc1` was 18.9%.
Next, `COc1cccc(C2CC(c3ccccc3OC)n3nc(N)nc3N2)c1` (stereo not given): 6.01%.
With `Cc1occc1-c1nnc(SCC(=O)Nc2ccccc2)n1C(C)c1ccccc1` (stereo not given), the max response is -10%.
Turning to `COc1ccc(S(=O)(=O)NCCC(=O)NCc2ccc(F)cc2)cc1`, the max response was -8.89%.
Regarding `C=CCn1c(NCc2ccc3c(c2)OCO3)nc2ccccc21`, the max response was determined as 13.4%.
Next, `CCn1c(=O)c(C(=O)CN2CCCc3ccccc32)c(N)n(Cc2ccccc2)c1=O`: -16.6%.
Next, `NC(=O)c1nsc(C(=O)N(CC(=O)NCc2ccc3c(c2)OCO3)C2CCCC2)c1N`: 7.46%; `COc1cccc(C(c2nnnn2Cc2ccccc2)N2CCN(C(=O)c3ccco3)CC2)c1OC` (stereo not given): -3.51%; `CC(=O)N1CCCc2cc(S(=O)(=O)N(CC(C)C)CC(C)C)ccc21`: 14.4%.
Next, `O=C(CN(Cc1ccc(F)cc1)S(=O)(=O)c1ccccc1)N1CCCCC1`: -6.59%.
Take `Cc1ccccc1-n1nc(C)c2cc(C(=O)N3CCN(S(=O)(=O)c4ccc(F)cc4)CC3)sc21`: the max response was -1.22%.
Take `O=c1c2ccccc2ncn1-c1ccc2c(c1)OCCO2`: the max response was determined as 6.03%.
Regarding `Nc1ccc2c(c1)COc1ccccc1O2`, the max response is -5.76%.
Take `Cc1cc(C)nc(N(C#N)CC(=O)N2CCC(C(N)=O)CC2)n1`: the max response is -13.4%.
For `O=C(Nc1ccc(N2CCOCC2)cc1)C1CC1`, the max response came out at 5.07%.
For the molecule `Cc1ccc(S(=O)(=O)N2CCC(C(=O)NCCCN3CCCCCC3)CC2)cc1`, the max response is -4.36%.
The value for `COc1ccc(CNc2nc(SC)n[nH]2)cc1OC` was 3.91%; that for `COc1cc(/C=N/n2c(SC)nnc(C(C)(C)C)c2=O)ccc1O` was -7.99%; that for `O=C(CN(Cc1ccccc1Cl)C(=O)Cn1nnc(-c2cccs2)n1)NCC1CCCO1` (stereo not given) was 8.66%.
Take `COc1ccc(-c2cc(C(F)(F)F)nc(SCCC(=O)N3CCOCC3)n2)cc1`: the max response came to 13%.
Next, `CSc1nc(NC(C)(C)C)nc(Oc2ccc(=O)[nH]n2)n1`: -2.82%; `CCOC(=O)c1ccc(NC(=O)c2ccc(CN3CCOCC3)cc2)cc1`: 11%.
